Test results: PubChem BioAssay
Unmarked numbers belong to inactive results. Calls of active or inactive are those of the source.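 The calls were made as follows, unless noted: active = mean inhibition above 46.68%, the untreated control wells mean plus 3 SD; inactive = the rest.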

target: Nuclear receptor coactivator 1 (Homo sapiens) (UniProt Q15788); assay: SRC1 coactivator transcriptional activity inhibitors, confirmation, cell-based, luminescence, quadruplicate (AID 588820); conditions: HEK293 GAL4-SRC1 luciferase reporter, at 3.6 µM, stronger effect = higher value;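 also: 0% = DMSO wells and 100% = gossypol 36 µM treated wells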
Sequence (Q15788 whole entry, looked up, the tested form may be a part): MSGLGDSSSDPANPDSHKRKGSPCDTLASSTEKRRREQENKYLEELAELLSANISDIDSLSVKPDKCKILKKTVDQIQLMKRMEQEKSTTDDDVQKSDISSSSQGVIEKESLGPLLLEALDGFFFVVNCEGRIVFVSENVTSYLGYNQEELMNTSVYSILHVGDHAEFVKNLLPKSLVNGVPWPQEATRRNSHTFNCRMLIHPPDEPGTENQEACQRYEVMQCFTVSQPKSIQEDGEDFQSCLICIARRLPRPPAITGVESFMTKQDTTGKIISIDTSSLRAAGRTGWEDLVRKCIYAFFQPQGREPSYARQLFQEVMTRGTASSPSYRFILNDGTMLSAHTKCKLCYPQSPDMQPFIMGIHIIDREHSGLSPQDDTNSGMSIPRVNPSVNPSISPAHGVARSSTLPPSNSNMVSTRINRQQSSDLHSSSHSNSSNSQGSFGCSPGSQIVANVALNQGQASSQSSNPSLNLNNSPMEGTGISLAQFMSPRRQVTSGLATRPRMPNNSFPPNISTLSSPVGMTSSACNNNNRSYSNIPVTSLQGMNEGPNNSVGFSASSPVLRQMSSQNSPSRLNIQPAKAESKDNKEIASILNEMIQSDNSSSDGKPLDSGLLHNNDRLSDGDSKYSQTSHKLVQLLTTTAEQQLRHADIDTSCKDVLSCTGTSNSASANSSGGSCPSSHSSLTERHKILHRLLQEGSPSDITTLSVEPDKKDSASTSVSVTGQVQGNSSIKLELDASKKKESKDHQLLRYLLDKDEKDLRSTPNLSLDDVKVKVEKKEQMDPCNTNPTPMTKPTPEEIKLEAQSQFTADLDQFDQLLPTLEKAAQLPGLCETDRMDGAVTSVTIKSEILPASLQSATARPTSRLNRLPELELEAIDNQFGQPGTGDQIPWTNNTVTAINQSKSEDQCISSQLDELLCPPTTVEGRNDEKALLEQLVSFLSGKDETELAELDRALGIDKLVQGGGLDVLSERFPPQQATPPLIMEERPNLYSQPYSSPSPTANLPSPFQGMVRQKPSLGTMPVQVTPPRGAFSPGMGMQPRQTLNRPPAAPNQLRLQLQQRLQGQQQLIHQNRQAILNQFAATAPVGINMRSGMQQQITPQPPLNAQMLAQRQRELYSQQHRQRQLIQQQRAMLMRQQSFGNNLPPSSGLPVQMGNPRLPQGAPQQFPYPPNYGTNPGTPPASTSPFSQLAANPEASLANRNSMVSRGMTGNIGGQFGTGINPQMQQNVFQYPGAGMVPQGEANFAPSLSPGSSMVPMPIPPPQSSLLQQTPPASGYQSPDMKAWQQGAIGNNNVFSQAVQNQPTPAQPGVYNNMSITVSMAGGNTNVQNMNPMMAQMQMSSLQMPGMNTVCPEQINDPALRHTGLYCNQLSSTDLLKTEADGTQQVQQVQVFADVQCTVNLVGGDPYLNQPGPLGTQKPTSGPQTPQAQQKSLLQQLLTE

Row | SMILES | inhibition [%]
1 | COc1cccc(CNC(=O)C2CCCN(S(C)(=O)=O)C2)c1 (stereo not given) | -0.5
2 | O=C(NCc1ccccc1)c1cc(S(=O)(=O)N2CCCCC2)ccc1N1CCOCC1 | -1.88
3 | O=C(CNC(=O)c1cccc(F)c1)N/N=C/c1cc(Br)ccc1OC(=O)/C=C/c1ccco1 | 3.9
4 | COc1ccc2nc(N3CCN(C(=O)c4ccc5ncsc5c4)CC3)sc2c1 | -5.74
5 | O=C(CSc1nc2[nH]ncc2c(=O)[nH]1)N1CCCCC1 | -8.66
6 | O=C(NCCC(=O)N1CCCC(C(F)(F)F)C1)c1ccc(Br)cc1 (stereo not given) | -7.52
7 | COc1ccc(CN2CCN(C(=O)c3ccc(S(=O)(=O)N4CCCCCC4)cc3)CC2)cc1 | -2.25
8 | CN(Cc1ccccc1)C(=O)c1ccc(NC(=O)C2CCCN(C(=O)OC(C)(C)C)C2)cc1 (stereo not given) | -1.28
9 | O=C(CSC1=NS(=O)(=O)c2cc(Cl)ccc2N1)Nc1ccccc1C(F)(F)F | -22.4
10 | COc1ccc2cc3cc(C(=O)NCCc4ccc(OC)c(OC)c4)oc3nc2c1 | -32.9
11 | COc1ccc(CN(CC(=O)NCc2ccccc2)C(=O)CCC(=O)Nc2cc(C)ccn2)cc1 | -7.07
12 | COc1ccc2cc3cc(C(=O)NCc4cccs4)oc3nc2c1 | 4.16
13 | CSc1nc2[nH]ncc2c(=O)[nH]1 | -1.61
14 | COc1ccc(S(=O)(=O)N2CCCCCC2)cc1C(=O)N(C)CCOc1ccccc1 | 5.04
15 | Cc1c(C)n2c(SCC(=O)NCc3ccc4c(c3)OCO4)nnc2[nH]c1=O | -1.32
16 | CCC1(c2ccc(F)cc2)NC(=O)N(CC(=O)NCC(=O)Nc2cccc(C)c2C)C1=O (stereo not given) | 6.24
17 | Cc1ccc(S(=O)(=O)c2nc(-c3ccccc3Cl)oc2NCCCN2CCOCC2)cc1 | -13.7
18 | COc1ccccc1C(c1nnnn1Cc1ccco1)N1CCN(c2cccc(C)c2C)CC1 (stereo not given) | 10.7
19 | CC(C)Nc1ccc(Nc2ccnc3cc4ccccc4cc23)cc1 | 29.3
20 | Cc1ccc(S(=O)(=O)NCCC2=CCCCC2)cc1 | -5.59

Row | SMILES | inhibition [%]
21 | CNc1snc(C)c1C(=O)OCC(=O)Nc1ccc(C)cc1F | 3.09
22 | CCc1ccc(-c2nnn(CCC(=O)OC)n2)cc1 | -2.93
23 | CCOC(=O)N1CCN(C(=O)c2cc(-c3ccncc3)nc3ccccc23)CC1 | -21.2
24 | C=CCc1cccc(/C=N/NC(=O)C(C)Nc2ccc(C)cc2)c1O (stereo not given) | 6.49
25 | CCCC(=O)N1CCCC(c2cc(C(=O)Nc3ccccc3)no2)C1 (stereo not given) | -49.1
26 | CCOC(=O)c1ccc2c(c1)n(CC)c(/C=C/N(C)c1ccccc1)[n+]2CC | 29.7
27 | COc1ccc2c(c1)c(C(=O)CN1CCN(Cc3ccccc3)CC1)c(C)n2C | -13.6
28 | O=C(COC(=O)C1CCN(c2ccc(C(F)(F)F)cn2)CC1)NCc1cccc(Cl)c1 | 1.02
29 | O=C(N[C@H]1c2ccccc2C[C@H]1O)[C@H]1O[C@@H](n2ccc(=O)[nH]c2=O)[C@H](O)[C@@H]1O | -26.1
30 | COc1ccc(CNC(=O)c2ccc(N3CCC4(CC3)CC(c3ccc(Cl)cc3)=NO4)c([N+](=O)[O-])c2)cc1 | 6.27
31 | O=C(c1ccccc1)N1CCN(Cc2ccc3c(c2)OCO3)CC1 | 0.9
32 | Cc1cccnc1NC(=O)c1cccc(S(=O)(=O)NCc2ccccc2)c1 | -10.8
33 | COc1ccc(NC(=O)C2CCN(c3cnccn3)CC2)cc1Cl | 1.5
34 | c1ccc(-c2nc(NCCCn3ccnc3)c3ccccc3n2)cc1 | -10.8
35 | COc1ccc(OCC(=O)Nc2ccc3c(c2)n(C)c(=O)n3C)cc1 | -14.2
36 | CC(C)C(=O)N1CCN(c2ccc(NC(=O)c3ccc4c(c3)OCCO4)cc2Cl)CC1 | -52.5
37 | CCN(C(=S)NC(=O)C1CC1)c1ccccc1 | -8.52
38 | CCOc1cccc(/C=N/NC(=O)c2cc(C3CC3)[nH]n2)c1O | 21.5
39 | O=[N+]([O-])c1ccc(C[n+]2cccc3c4ccccc4ccc32)cc1 | 3.12
40 | COc1ccc(Cl)cc1NC(=O)Nc1ccccc1C(N)=O | 9.1

system: not listed separately; assay: VP16 transactivation inhibitors, counter-screen for SRC1 inhibitor project, cell-based, luminescence, high throughput (AID 588824; in the data active = inhibition above about 25%); conditions: cell-based VP16 transactivation luciferase luminescence; at 3.6 µM; stronger effect = higher value

Row | SMILES | inhibition
41 | COc1cccc(CNC(=O)C2CCCN(S(C)(=O)=O)C2)c1 (stereo not given) | 8.47%
42 | O=C(NCc1ccccc1)c1cc(S(=O)(=O)N2CCCCC2)ccc1N1CCOCC1 | 11.3%
43 | O=C(CNC(=O)c1cccc(F)c1)N/N=C/c1cc(Br)ccc1OC(=O)/C=C/c1ccco1 | 6.51%
44 | COc1ccc2nc(N3CCN(C(=O)c4ccc5ncsc5c4)CC3)sc2c1 | -0.4%
45 | O=C(CSc1nc2[nH]ncc2c(=O)[nH]1)N1CCCCC1 | -6.86%
46 | O=C(NCCC(=O)N1CCCC(C(F)(F)F)C1)c1ccc(Br)cc1 (stereo not given) | -9.82%
47 | COc1ccc(CN2CCN(C(=O)c3ccc(S(=O)(=O)N4CCCCCC4)cc3)CC2)cc1 | 25.6% (active)
48 | CN(Cc1ccccc1)C(=O)c1ccc(NC(=O)C2CCCN(C(=O)OC(C)(C)C)C2)cc1 (stereo not given) | 8.32%
49 | O=C(CSC1=NS(=O)(=O)c2cc(Cl)ccc2N1)Nc1ccccc1C(F)(F)F | -12.3%
50 | COc1ccc2cc3cc(C(=O)NCCc4ccc(OC)c(OC)c4)oc3nc2c1 | 42.2% (active)
51 | COc1ccc(CN(CC(=O)NCc2ccccc2)C(=O)CCC(=O)Nc2cc(C)ccn2)cc1 | 0.36%
52 | COc1ccc2cc3cc(C(=O)NCc4cccs4)oc3nc2c1 | 39.4% (active)
53 | CSc1nc2[nH]ncc2c(=O)[nH]1 | 1.46%
54 | COc1ccc(S(=O)(=O)N2CCCCCC2)cc1C(=O)N(C)CCOc1ccccc1 | -8.6%
55 | Cc1c(C)n2c(SCC(=O)NCc3ccc4c(c3)OCO4)nnc2[nH]c1=O | -7.94%
56 | CCC1(c2ccc(F)cc2)NC(=O)N(CC(=O)NCC(=O)Nc2cccc(C)c2C)C1=O (stereo not given) | 6.8%
57 | Cc1ccc(S(=O)(=O)c2nc(-c3ccccc3Cl)oc2NCCCN2CCOCC2)cc1 | -5.68%
58 | COc1ccccc1C(c1nnnn1Cc1ccco1)N1CCN(c2cccc(C)c2C)CC1 (stereo not given) | 5.76%
59 | CC(C)Nc1ccc(Nc2ccnc3cc4ccccc4cc23)cc1 | 38% (active)
60 | Cc1ccc(S(=O)(=O)NCCC2=CCCCC2)cc1 | 7%

Row | SMILES | inhibition
61 | CNc1snc(C)c1C(=O)OCC(=O)Nc1ccc(C)cc1F | -1.51%
62 | CCc1ccc(-c2nnn(CCC(=O)OC)n2)cc1 | 9.9%
63 | CCOC(=O)N1CCN(C(=O)c2cc(-c3ccncc3)nc3ccccc23)CC1 | 3.82%
64 | C=CCc1cccc(/C=N/NC(=O)C(C)Nc2ccc(C)cc2)c1O (stereo not given) | 8.01%
65 | CCCC(=O)N1CCCC(c2cc(C(=O)Nc3ccccc3)no2)C1 (stereo not given) | -30.6%
66 | CCOC(=O)c1ccc2c(c1)n(CC)c(/C=C/N(C)c1ccccc1)[n+]2CC | 62.3% (active)
67 | COc1ccc2c(c1)c(C(=O)CN1CCN(Cc3ccccc3)CC1)c(C)n2C | -0.22%
68 | O=C(COC(=O)C1CCN(c2ccc(C(F)(F)F)cn2)CC1)NCc1cccc(Cl)c1 | -3.36%
69 | O=C(N[C@H]1c2ccccc2C[C@H]1O)[C@H]1O[C@@H](n2ccc(=O)[nH]c2=O)[C@H](O)[C@@H]1O | -8.81%
70 | COc1ccc(CNC(=O)c2ccc(N3CCC4(CC3)CC(c3ccc(Cl)cc3)=NO4)c([N+](=O)[O-])c2)cc1 | 28.2% (active)
71 | O=C(c1ccccc1)N1CCN(Cc2ccc3c(c2)OCO3)CC1 | 3.86%
72 | Cc1cccnc1NC(=O)c1cccc(S(=O)(=O)NCc2ccccc2)c1 | 3%
73 | COc1ccc(NC(=O)C2CCN(c3cnccn3)CC2)cc1Cl | 1.48%
74 | c1ccc(-c2nc(NCCCn3ccnc3)c3ccccc3n2)cc1 | -2.43%
75 | COc1ccc(OCC(=O)Nc2ccc3c(c2)n(C)c(=O)n3C)cc1 | -5.89%
76 | CC(C)C(=O)N1CCN(c2ccc(NC(=O)c3ccc4c(c3)OCCO4)cc2Cl)CC1 | -6.57%
77 | CCN(C(=S)NC(=O)C1CC1)c1ccccc1 | -4.48%
78 | CCOc1cccc(/C=N/NC(=O)c2cc(C3CC3)[nH]n2)c1O | 21.7%
79 | O=[N+]([O-])c1ccc(C[n+]2cccc3c4ccccc4ccc32)cc1 | 34.3% (active)
80 | COc1ccc(Cl)cc1NC(=O)Nc1ccccc1C(N)=O | 17.7%
